# What was measured:
# [1] = tested on: Human papillomavirus type 1a protein E7 (residues 44-93); test: small molecules binding HPV E7 44-93 – biochemical, small-molecule microarray, residues 44-93, 635 nm fluorescence, primary screen (AID 1108); conditions: fluorescence 635 nm, higher = more signal;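 note: E7 fragment applied at 1 µg/mL in TBST for 1 h at 4 C; score combines spot fluorescence with its signal to noise ratio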
# [2] = hepatitis C replication reporter changes, two-sided – Huh7 cells, luciferase reporter, HCV replication inhibitor project, primary screen (AID 1109); conditions: Huh7 HCV replicon luciferase reporter, 48 h; higher = more signal;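 note: huh7 hepatoma cells harbouring a luciferase neomycin HCV replicon reporter; luciferase luminescence as measure of HCV replicon replication; test concentration not given here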
# [3] = biological target: Left-right determination factor 2 (Homo sapiens) (UniProt O00292); test: small molecules binding LEFTY2 protein – biochemical, small-molecule microarray, 635 nm fluorescence scan, primary screen (AID 1110); conditions: higher = more signal
# [4] = biological target: Calmodulin-1 (Homo sapiens) (UniProt P0DP23); test: small molecules binding calmodulin-1 with EGTA – biochemical, small-molecule microarray, Cy5-labelled CALM1, profiling panel (AID 1111); conditions: Cy5-CALM1 binding fluorescence, higher = more signal;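 note: labelled calmodulin applied in Tris saline Tween buffer holding calcium plus EGTA and DTT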
# [5] = biological target: Calmodulin-1 (Homo sapiens) (UniProt P0DP23); test: small molecules binding Ca-loaded calmodulin-1 – biochemical, small-molecule microarray, Cy5-labelled CALM1, plus calcium, artefact control for SMM control-protein annotation, profiling panel (AID 1112); conditions: Cy5-CALM1 binding fluorescence, higher = more signal;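 note: score merges spot fluorescence with signal to noise from triplicate slides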
# [6] = probe aWnt5a binding to arrayed compounds – biochemical, biotinylated probe, 635/667 nm fluorescence, primary screen (AID 1113); conditions: small-molecule microarray, higher = more signal;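 note: score merges 667 nm fluorescence intensity with signal-to-noise per printed feature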
# [7] = probe aShh binding to arrayed compounds – biochemical, biotinylated probe, 635/667 nm fluorescence, primary screen (AID 1114); conditions: small-molecule microarray, higher = more signal;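 note: probe is biotin-labelled aShh protein from a stem cell growth factor screen; measures binding of labelled protein to compounds printed on the slide; score merges feature fluorescence at 667 nm with signal-to-noise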
# [8] = probe aNog binding to arrayed compounds – biochemical, biotinylated probe, 635/667 nm fluorescence, primary screen (AID 1115); conditions: small-molecule microarray, higher = more signal;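 note: probe is biotinylated aNog protein used at 0.15 µg/mL for 1 h at 4 C; z-score combines 667 nm fluorescence of each spot with its signal to noise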
# [9] = biological target: Torsin-1A-interacting protein 1 (Homo sapiens) (UniProt Q5JTV8); test: compound microarray binding of lysate hLAP1 – cell lysate, small-molecule microarray, COS7 lysate, 635/667 nm fluorescence, primary screen (AID 1116); conditions: 635 nm fluorescence, higher = more signal
# [10] = biological target: Alpha-bungarotoxin (Bungarus multicinctus) (UniProt P60615); test: compounds binding labelled alpha-BTX control protein – biochemical, small-molecule microarray, Alexa647 label, 635/667 nm fluorescence, artefact control for SMM control protein annotation, profiling panel (AID 1117); conditions: alpha-BTX-A647 binding fluorescence, higher = more signal
# Chain of Alpha-bungarotoxin (Bungarus multicinctus) (P60615 whole entry, looked up): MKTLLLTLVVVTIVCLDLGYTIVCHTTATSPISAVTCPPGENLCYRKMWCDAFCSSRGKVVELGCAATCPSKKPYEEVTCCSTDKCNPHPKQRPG
# Chain of Torsin-1A-interacting protein 1 (Homo sapiens) (Q5JTV8 whole entry, looked up): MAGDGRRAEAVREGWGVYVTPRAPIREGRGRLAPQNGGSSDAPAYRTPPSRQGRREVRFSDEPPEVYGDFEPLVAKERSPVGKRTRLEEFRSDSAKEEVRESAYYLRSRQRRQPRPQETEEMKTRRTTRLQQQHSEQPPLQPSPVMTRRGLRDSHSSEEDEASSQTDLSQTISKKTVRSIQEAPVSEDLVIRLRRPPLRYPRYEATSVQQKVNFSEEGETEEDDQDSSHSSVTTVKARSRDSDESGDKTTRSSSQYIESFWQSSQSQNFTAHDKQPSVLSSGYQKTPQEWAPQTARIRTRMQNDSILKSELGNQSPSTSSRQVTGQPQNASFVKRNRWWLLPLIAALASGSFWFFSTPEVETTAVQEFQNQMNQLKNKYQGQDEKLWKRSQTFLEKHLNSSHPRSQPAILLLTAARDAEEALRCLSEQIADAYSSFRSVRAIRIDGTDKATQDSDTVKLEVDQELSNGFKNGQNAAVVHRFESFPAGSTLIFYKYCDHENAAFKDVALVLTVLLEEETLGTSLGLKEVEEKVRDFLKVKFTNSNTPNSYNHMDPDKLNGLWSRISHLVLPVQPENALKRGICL
# Chain of Left-right determination factor 2 (Homo sapiens) (O00292 whole entry, looked up): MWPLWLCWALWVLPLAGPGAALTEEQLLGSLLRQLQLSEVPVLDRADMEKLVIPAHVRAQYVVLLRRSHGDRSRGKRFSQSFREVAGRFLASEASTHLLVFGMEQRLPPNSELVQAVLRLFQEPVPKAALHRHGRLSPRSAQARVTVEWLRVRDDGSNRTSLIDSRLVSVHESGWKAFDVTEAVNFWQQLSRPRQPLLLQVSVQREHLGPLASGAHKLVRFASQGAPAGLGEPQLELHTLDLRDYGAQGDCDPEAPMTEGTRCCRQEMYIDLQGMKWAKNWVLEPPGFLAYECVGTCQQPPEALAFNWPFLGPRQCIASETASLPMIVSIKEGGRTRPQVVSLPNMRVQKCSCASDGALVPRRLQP
structure (smiles),measurement,setting,value
COc1ccc([Si](C)(C)[C@@H]2[C@@H](CCO)O[C@]3(C(=O)N(Cc4ccccc4)c4ccc(N5C(=O)c6ccccc6Oc6ccccc65)cc43)[C@H]2C)cc1,composite z-score,[1],-0.175
same,z-score,[2],-4.15
same,composite z-score,[3],-0.75
same,composite z-score,[4],0.417
same,composite z-score,[5],0.925
same,composite z-score,[6],-0.208
same,composite z-score,[7],-0.0605
same,composite z-score,[8],-0.0541
same,composite z-score,[9],-0.361
same,composite z-score,[10],0.367
COc1ccc([Si](C)(C)[C@H]2[C@H](CCn3cc([C@H](O)c4ccccc4)nn3)O[C@@]3(C(=O)N(c4ccccc4)c4ccccc43)[C@@H]2C)cc1,composite z-score,[1],0.323
same,z-score,[2],-2.91
same,composite z-score,[3],-0.202
same,composite z-score,[4],-0.0353
same,composite z-score,[5],0.82
same,composite z-score,[6],-0.1
same,composite z-score,[7],-0.2
same,composite z-score,[8],-0.143
same,composite z-score,[9],-0.179
same,composite z-score,[10],0.0509
COC(=O)[C@@]1(CCC(=O)OC(C)(C)C)N=C(c2ccc(OCCCO)cc2)O[C@H]1c1ccccc1CN=[N+]=[N-],composite z-score,[1],0.263
same,z-score,[2],-2.6
same,composite z-score,[3],-0.471
same,composite z-score,[4],0.183
same,composite z-score,[5],-0.222
same,composite z-score,[6],0.0079
same,composite z-score,[7],-0.0035
same,composite z-score,[8],-0.0655
same,composite z-score,[9],0.868
same,composite z-score,[10],0.592
CC(C)CNC(=O)[C@@H]1c2ccccc2C(=O)N(C2Cc3ccccc3C2)[C@H]1c1ccc(CO)cc1,composite z-score,[1],1.11
same,z-score,[2],-0.235
same,composite z-score,[3],-0.325
same,composite z-score,[4],-0.588
same,composite z-score,[5],-0.616
same,composite z-score,[6],-0.101
same,composite z-score,[7],-0.185
same,composite z-score,[8],0.325
same,composite z-score,[9],0.691
same,composite z-score,[10],-0.205
CC(C)C[C@H]1NC(=O)[C@H](Cc2ccccc2)NC(=O)[C@@]23C(=O)N[C@@H](Cc4ccccc4)C2[C@H](C)[C@@]2(C)O[C@H]2C3/C=C/C/C=C\CNC1=O (stereo not given in full),composite z-score,[1],-0.361
same,z-score,[2],-2.09
same,composite z-score,[3],0.431
same,composite z-score,[4],-0.128
same,composite z-score,[5],0.263
same,composite z-score,[6],-0.096
same,composite z-score,[7],-0.214
same,composite z-score,[8],0.3
same,composite z-score,[9],0.765
same,composite z-score,[10],0.93
C=CCNC(=O)[C@@H]1[C@H]2C(=O)O[C@H](c3ccccc3)[C@H](c3ccccc3)N2[C@H](c2ccc(O)cc2)[C@@]12C(=O)Nc1ccc(C#CC3(O)CCCCCC3)cc12,composite z-score,[1],0.754
same,z-score,[2],-0.608
same,composite z-score,[3],0.0712
same,composite z-score,[4],-0.542
same,composite z-score,[5],-0.0571
same,composite z-score,[6],-0.127
same,composite z-score,[7],0.488
same,composite z-score,[8],-0.499
same,composite z-score,[9],0.824
same,composite z-score,[10],-0.243
CC(C)(C)N1CC=CC23O[C@@H]4/C=C\CCCOC(=O)C4[C@H]2C(=O)N(CCCCCCO)[C@@H]3C1=O (stereo not given in full),composite z-score,[1],-0.802
same,z-score,[2],-0.762
same,composite z-score,[3],-1.03
same,composite z-score,[4],-0.558
same,composite z-score,[5],0.337
same,composite z-score,[6],-0.0873
same,composite z-score,[7],0.0952
same,composite z-score,[8],0.382
same,composite z-score,[9],1.24
same,composite z-score,[10],-1.34
COc1ccc(CCNC(=O)[C@@]2(Sc3ccc(C)cc3)CC(=O)N(C(C)C)[C@@H]2c2ccc(CO)cc2)cc1,composite z-score,[1],0.889
same,z-score,[2],-0.887
same,composite z-score,[3],-2.73
same,composite z-score,[4],0.359
same,composite z-score,[5],-0.242
same,composite z-score,[6],-0.28
same,composite z-score,[7],0.0121
same,composite z-score,[8],-0.209
same,composite z-score,[9],-1.16
same,composite z-score,[10],-0.563
COc1ccc([Si](C)(C)[C@H]2[C@H](CCO)O[C@@]3(C(=O)N(Cc4ccc(N5CCOC5=O)cc4)c4ccccc43)[C@@H]2C)cc1,composite z-score,[1],1.11
same,z-score,[2],-3.71
same,composite z-score,[3],-0.284
same,composite z-score,[4],0.854
same,composite z-score,[5],0.455
same,composite z-score,[6],-0.12
same,composite z-score,[7],0.151
same,composite z-score,[8],0
same,composite z-score,[9],0.248
same,composite z-score,[10],0.93
CC(=O)NCCCC[C@@H]1NC(=O)[C@H]2C[C@@H](C(=O)NCCCCCC[N+](C)(C)C)[C@@H](c3ccc(O)cc3)N2C1=O,composite z-score,[1],1.4
same,z-score,[2],1.38
same,composite z-score,[3],0.62
same,composite z-score,[4],-0.183
same,composite z-score,[5],-0.906
same,composite z-score,[6],-0.107
same,composite z-score,[7],-0.153
same,composite z-score,[8],0.762
same,composite z-score,[9],0.611
same,composite z-score,[10],0.472
CCCCC(=C=CC[C@@H](O)c1ccc(OCCO)cc1)C[C@@H](O)c1ccccn1,composite z-score,[1],-0.0715
same,z-score,[2],-1.49
same,composite z-score,[3],0.288
same,composite z-score,[4],0.421
same,composite z-score,[5],0.0751
same,composite z-score,[6],-0.0685
same,composite z-score,[7],0.0611
same,composite z-score,[8],0.157
same,composite z-score,[9],0.642
same,composite z-score,[10],0.0829
O=C1C2C=CC(C(O)C(c3ccccc3)c3ccccc3)N(Nc3ccccc3)C2C(=O)N1c1ccccc1 (stereo not given),composite z-score,[1],1.44
same,z-score,[2],-0.267
same,composite z-score,[3],0.438
same,composite z-score,[4],0.809
same,composite z-score,[5],0.173
same,composite z-score,[6],-0.0051
same,composite z-score,[7],0.0068
same,composite z-score,[8],0.162
same,composite z-score,[9],0.429
same,composite z-score,[10],1.1
CC(C)CNC(=O)[C@@H]1c2ccccc2C(=O)N(C(C)C)[C@H]1c1ccc(CO)cc1,composite z-score,[1],-0.043
same,z-score,[2],-0.972
same,composite z-score,[3],-0.269
same,composite z-score,[4],-0.451
same,composite z-score,[5],0.0584
same,composite z-score,[6],-0.24
same,composite z-score,[7],-0.2
same,composite z-score,[8],0.49
same,composite z-score,[9],1.58
same,composite z-score,[10],-0.75
